Here are results for eleven compounds from PubChem BioAssay (NCATS).

The nature of test [1]: qHTS Assay for Identification of Small Molecule Antagonists for NFkB Signaling Pathway (AID 895; active means well fitted inhibition curve with a large enough effect in the signal ratio, with a control signal flat, not every such curve was filed as active; the % refers to the signal ratio; further: potency means the concentration at half of the fitted maximal effect). A digest of the protocol: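 ME-180 NFkB-bla cells (beta-lactamase under NFkB response element), plated overnight, treated with compound then 10 pM TNF alpha (about EC50) for 5 hrs at 37 C. LiveBLAzer FRET read at 460/530 nm emission, 405 nm excitation.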
For orientation: Quantitative high-throughput screening tests each substance at several concentrations.

Test [2] has as its target Cytochrome P450 2C19 (Homo sapiens) (UniProt P33261). In words: qHTS Assay for Inhibitors and Substrates of Cytochrome P450 2C19 (AID 899). Further: nearly all actives have a fitted effect of over 60% in size. Further: potency means the concentration at half of the fitted maximal effect. A digest of the protocol:
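5 nM human CYP2C19 with 10uM Luciferin-H EGE (at KM) in 50mM KPO4, compound preincubated 10 min at 37C, then NADPH regeneration for 60 min at 37C. Luciferin read by luminescence after detection reagent; normalized to 57uM ketoconazole as full inhibition.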

Test [3] in a line: qHTS Assay for Identification of Small Molecule Agonists for Thrombopoietin (TPO) Signaling Pathway (AID 917). A digest of the protocol:
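Activators of TPO signaling were sought in murine Ba/F3 cells transfected with the human receptor, using a luciferase gene driven by the Glycoprotein IIb promoter; 24-hr compound exposure at 37 C alongside 26 pM TPO, in IL-3-free medium.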

Test [4] concerns the target Pyruvate kinase (Leishmania mexicana) (UniProt Q27686). As to the kind of experiment: qHTS Validation Assay for Inhibitors of Leishmania Mexicana Pyruvate Kinase (AID 945). Further: potency means the concentration at half of the fitted maximal effect. A digest of the protocol:
(§1)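 Compounds are tested as eight-point concentration series. Reactions contain 0.2 nM LmPYK E451W, 0.5 mM PEP, 0.1 mM ADP, 7 mM MgCl2 and 50 mM KCl at pH 7.2, run 1 h at room temperature, then read by PKLight luminescence.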

Test [5] deals with Pyruvate kinase PKM (Homo sapiens) (UniProt P14618). As to the kind of experiment: qHTS Assay for Activators of Human Muscle Pyruvate Kinase (AID 954; active means well fitted curve in the direction sought with a large enough effect, not every such curve was filed as active). A digest of the protocol:
(§2)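 Purified human PKM2 (0.1 nM) with 0.5 mM PEP (Km) and 0.1 mM ADP in 50 mM imidazole pH 7.2, KCl, MgCl2, 1 h at room temperature; ATP formed read by coupled luciferase luminescence. Normalized to no-enzyme/110 uM thiadiazolimine inhibition; 0.3 nM enzyme column for activation.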

Test [6] deals with Muscarinic acetylcholine receptor M1 (Rattus norvegicus) (UniProt P08482). In words: qHTS Assay for Antagonists of Acetylcholine Muscarinic M1 Receptor: Measurement of IP-One Response (AID 944). Further: nearly all actives have a fitted effect of over 75% in size. Further: potency means the concentration at half of the fitted maximal effect. A digest of the protocol: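 CHO cells expressing rat M1 receptor, recovered overnight, were pre-incubated 10 min with compound, then stimulated 30 min with carbachol at EC80 (200 nM) in LiCl-containing buffer, pH 7.4. IP1 accumulation was read by HTRF (620/665 nm).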
Sequence of Muscarinic acetylcholine receptor M1 (Rattus norvegicus) (P08482 whole entry, looked up): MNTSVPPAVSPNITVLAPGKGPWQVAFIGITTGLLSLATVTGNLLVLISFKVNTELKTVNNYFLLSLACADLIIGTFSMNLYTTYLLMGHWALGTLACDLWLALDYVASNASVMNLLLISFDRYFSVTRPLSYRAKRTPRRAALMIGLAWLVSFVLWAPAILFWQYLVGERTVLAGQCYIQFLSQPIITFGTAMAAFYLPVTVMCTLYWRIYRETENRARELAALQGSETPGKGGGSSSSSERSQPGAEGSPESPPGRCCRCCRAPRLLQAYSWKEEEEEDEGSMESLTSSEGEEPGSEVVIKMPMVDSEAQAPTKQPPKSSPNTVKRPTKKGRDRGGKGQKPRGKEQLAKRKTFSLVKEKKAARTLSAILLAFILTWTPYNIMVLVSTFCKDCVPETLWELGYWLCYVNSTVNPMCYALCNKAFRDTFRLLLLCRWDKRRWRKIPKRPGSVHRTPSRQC

Test [7] in a line: Confirmation and Secondary Assay for Modulators of Hemoglobin Beta Chain Splicing at IVS2 654 locus (AID 910).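 Further: HeLa cells stably carrying EGFP split by mutant beta-globin IVS2-654 intron.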 A digest of the protocol: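 HeLa cells stably expressing EGFP interrupted by β-globin IVS2-654 intron, seeded overnight in Opti-MEM/2% FCS, then treated 2 days at 37 °C. Restored splicing read as total peak GFP intensity per well by laser scanning cytometry (488 nm excitation, 500–520 nm emission); 500 nM antisense PNA as control.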

Test [8] in a line: Confirmation and Secondary Assay for Modulators of Hemoglobin Beta Chain Splicing at IVS2 705 locus (AID 930).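 Further: HeLa cells stably expressing the EGFP-705 splicing reporter; GFP fluorescence per well restored by corrected splicing of the IVS2-705 intron in EGFP; series mostly up to about 46 µM.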 A digest of the protocol:
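Fluorescence gain (488 nm laser, 500-520 nm PMT) reflects restored correct splicing of a mutant IVS2-705 intron inside EGFP in stably transfected HeLa cells after 2-day compound treatment.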

Test [9] is described as follows: qHTS Assay for Identification of Small Molecule Antagonists for Thrombopoietin (TPO) Signaling Pathway (AID 918). Further: potency means the concentration at half of the fitted maximal effect; nearly all actives have a fitted effect of over 60% in size. The following applies: TPO-dependent cell signaling reporter, antagonist mode. A digest of the protocol: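 Murine Ba/F3 cells stably expressing human TPO receptor and a Glycoprotein IIb promoter–luciferase reporter were IL-3-starved overnight, treated with compounds plus TPO (26 pM final, its EC50) for 24 hrs at 37 C, then read by luminescence.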

Test [10] addresses Pyruvate kinase PKM (Homo sapiens) (UniProt P14618). In words: qHTS Assay for Inhibitors of Human Muscle Pyruvate Kinase (AID 958). Conditions: purified human PKM enzyme activity. A digest of the protocol: as §2
Test [11] has as its target Pyruvate kinase (Leishmania mexicana) (UniProt Q27686). As to the kind of experiment: qHTS Validation Assay for Activators of Leishmania Mexicana Pyruvate Kinase (AID 959). A digest of the protocol:
as §1

The target of test [12] is Muscarinic acetylcholine receptor M1 (Rattus norvegicus) (UniProt P08482). In words: qHTS Assay for Antagonists of Acetylcholine Muscarinic M1 Receptor: Kinetic Measurement of Intracellular Calcium Response (AID 943). Further: nearly all actives have a fitted effect of over 75% in size. Further: potency means the concentration at half of the fitted maximal effect. A digest of the protocol: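 CHO cells stably expressing rat M1 were loaded with no-wash Fluo-4 dye for 1 h at 37C, pre-incubated 10 min with compound, then challenged with EC80 carbachol (100 nM final); kinetic calcium read 4 min, peak/basal ratio.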

Inconclusive results are not listed. The source made the active and inactive calls. Unless noted, the call rests on the fitted dose curve; in most records, active means well fitted curve in the direction sought with a large enough effect; inconclusive means small, poorly fitted or top-dose-only effect, or another doubt; inactive means no such curve, though single readings can be large; an effect the other way counts as inactive or inconclusive.

Sequence of Pyruvate kinase (Leishmania mexicana) (Q27686 2-499 E452W): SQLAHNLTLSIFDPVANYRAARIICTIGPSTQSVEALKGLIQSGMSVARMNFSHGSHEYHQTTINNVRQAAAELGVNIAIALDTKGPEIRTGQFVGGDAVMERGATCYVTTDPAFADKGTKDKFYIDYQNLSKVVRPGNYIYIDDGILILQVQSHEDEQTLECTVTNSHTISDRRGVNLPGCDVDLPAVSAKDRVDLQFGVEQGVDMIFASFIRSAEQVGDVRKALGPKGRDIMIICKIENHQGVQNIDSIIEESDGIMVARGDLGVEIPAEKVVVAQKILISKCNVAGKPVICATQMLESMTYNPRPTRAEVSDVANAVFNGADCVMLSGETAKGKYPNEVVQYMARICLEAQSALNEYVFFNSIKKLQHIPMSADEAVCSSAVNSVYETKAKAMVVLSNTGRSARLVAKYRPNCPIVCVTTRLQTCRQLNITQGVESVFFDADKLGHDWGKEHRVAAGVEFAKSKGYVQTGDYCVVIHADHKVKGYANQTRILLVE
Sequence of Cytochrome P450 2C19 (Homo sapiens) (P33261 whole entry, looked up): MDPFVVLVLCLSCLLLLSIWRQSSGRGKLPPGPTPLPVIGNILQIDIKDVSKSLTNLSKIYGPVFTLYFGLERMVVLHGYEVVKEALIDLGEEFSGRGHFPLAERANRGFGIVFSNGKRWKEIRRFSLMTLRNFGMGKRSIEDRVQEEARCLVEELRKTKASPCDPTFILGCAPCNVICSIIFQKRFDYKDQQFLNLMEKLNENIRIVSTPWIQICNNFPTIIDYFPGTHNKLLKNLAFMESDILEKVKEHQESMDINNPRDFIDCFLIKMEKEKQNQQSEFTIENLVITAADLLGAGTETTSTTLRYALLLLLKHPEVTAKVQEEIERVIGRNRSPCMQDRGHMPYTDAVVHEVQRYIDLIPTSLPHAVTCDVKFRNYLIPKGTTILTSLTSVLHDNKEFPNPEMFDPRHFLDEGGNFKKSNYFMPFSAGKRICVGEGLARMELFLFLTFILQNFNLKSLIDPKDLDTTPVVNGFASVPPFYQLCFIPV
Sequence of Pyruvate kinase PKM (Homo sapiens) (P14618 whole entry, looked up): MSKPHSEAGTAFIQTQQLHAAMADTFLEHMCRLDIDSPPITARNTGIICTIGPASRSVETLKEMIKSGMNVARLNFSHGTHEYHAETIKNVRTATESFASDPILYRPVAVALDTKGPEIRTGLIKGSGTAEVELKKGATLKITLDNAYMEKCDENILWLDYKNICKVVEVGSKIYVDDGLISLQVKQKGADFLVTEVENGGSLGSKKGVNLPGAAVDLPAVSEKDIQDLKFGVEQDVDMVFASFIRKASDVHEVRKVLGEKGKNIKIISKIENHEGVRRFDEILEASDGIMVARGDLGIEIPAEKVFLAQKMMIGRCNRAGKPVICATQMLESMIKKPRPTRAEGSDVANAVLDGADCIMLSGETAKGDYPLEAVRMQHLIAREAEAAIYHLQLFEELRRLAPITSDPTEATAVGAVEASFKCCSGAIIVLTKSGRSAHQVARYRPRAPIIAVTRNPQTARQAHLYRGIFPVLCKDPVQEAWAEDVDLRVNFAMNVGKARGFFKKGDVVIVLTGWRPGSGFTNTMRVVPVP

In the case of `Brc1c(NC2=NCCN2)ccc2nccnc12`, the Potency result in test [1], in test [2] and in test [4] was “inactive” in each case. In addition, the compound was called inactive in test [3] and in test [5].

Take `CC(=O)Oc1cc(C(C)C)c(OCCN(C)C)cc1C`: the Potency entry in test [1] and in [4] was “inactive” in each case. The call in test [3] was inactive. The Potency in test [6] was 12.6 µM (active).

For `CN(C)C(=O)Oc1cccc([N+](C)(C)C)c1`, the Potency entry in test [1] and in [4] was “inactive” in each case. The compound was called inactive in [7], in test [3] and in test [8].

In the case of `C[n+]1cc2c3c(ccc2c2ccc4cc5c(cc4c21)OCO5)OCO3`, the Potency in [1] was 10 µM (active); in [2], 6.31 µM (active); in test [9], 1 µM (active); in test [6], 12.6 µM (active); in test [4], 10 µM (active); in test [10], 10 µM (active). Moreover, the outcome in test [7], in test [8], in test [5] and in test [11] was inactive.

For the compound `Cc1nc2c([nH]1)c(=O)n(C)c(=O)n2Cc1ccco1`, the Potency in test [1] is 0.0631 µM (active). Further, the Potency entry in test [2], in [6] and in [4] was “inactive” each time. Also, in [3], the compound was called inactive.

Consider `CC1=C(C)C(=O)C(CCCCC#CCCCC#CCO)=C(C)C1=O`, for which the Potency in test [2] is 5.01 µM (active). Besides, the result in test [3] and in test [5] was inactive. For the same compound, the Potency entry in test [12] and in [4] was “inactive” throughout.

`CC[N+](C)(C)c1cccc(O)c1`: the Potency entry in [1] and in test [4] was “inactive” in each case. Also, the outcome in [7], in [3] and in test [8] was inactive.

Regarding `Cc1ccc(=O)n(-c2ccccc2)c1`, the Potency entry in [1], in test [2], in test [12], in test [6] and in test [4] was “inactive” in each case. Moreover, the compound was called inactive in test [3].

In the case of `COc1cc2c(cc1OC)-c1cc(=Nc3c(C)cc(C)cc3C)n(C)c(=O)n1CC2`, in test [1], the Potency was 5.62 µM (active). Besides, the Potency entry in test [4] was “inactive”. The outcome in [5] was inactive.

`CN1CCN(C2=Nc3ccccc3Oc3ccc(Cl)cc32)CC1`: the Potency entry in test [1] and in [4] was “inactive” throughout. For the same compound, the compound was classed as inactive in test [7], in test [3], in test [8] and in test [5]. For the same compound, the values for the Potency in [12] and in test [6] were 0.282 µM (active) and 3.16 µM (active), respectively.

As for `CC1=NS(=O)(=O)c2cc(Cl)ccc2N1`, the Potency result in [2] and in test [4] was “inactive” in each case. Further, the result in [7], in [3], in test [8] and in [5] was inactive.
